# Laboratory results taken from PubChem BioAssay.
# Target: E3 ubiquitin-protein ligase XIAP (Homo sapiens) (UniProt P98170)
# Assay: XIAP binders, primary screen, biophysical, small-molecule microarray, fluorescence 635 nm (AID 1181);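 also: score merges 667 nm emission and signal to noise over triplicate slides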
# Conditions: small-molecule microarray binding, higher = more signal
# Chain of E3 ubiquitin-protein ligase XIAP (Homo sapiens) (P98170 whole entry, looked up): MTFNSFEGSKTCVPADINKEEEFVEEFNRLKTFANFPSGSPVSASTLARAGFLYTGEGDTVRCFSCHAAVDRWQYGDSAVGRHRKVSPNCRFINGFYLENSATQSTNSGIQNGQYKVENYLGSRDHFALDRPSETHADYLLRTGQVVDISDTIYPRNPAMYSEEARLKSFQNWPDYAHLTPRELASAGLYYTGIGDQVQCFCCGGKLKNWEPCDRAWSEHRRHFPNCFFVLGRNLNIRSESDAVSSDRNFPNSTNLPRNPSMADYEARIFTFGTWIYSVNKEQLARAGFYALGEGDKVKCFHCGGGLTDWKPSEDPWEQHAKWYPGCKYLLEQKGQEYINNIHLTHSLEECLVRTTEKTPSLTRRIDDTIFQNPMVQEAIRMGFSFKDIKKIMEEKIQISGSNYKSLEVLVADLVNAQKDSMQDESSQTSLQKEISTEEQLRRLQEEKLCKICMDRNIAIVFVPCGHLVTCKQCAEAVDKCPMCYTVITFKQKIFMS
row,SMILES,composite z-score
1,CC1CC/C=C\[C@H]2OC34C=CCN(c5ccc6ccccc6c5)C(=O)[C@H]3N(CCCCCO)C(=O)[C@@H]4C2C(=O)O1 (stereo not given in full),-0.471
2,CN1C(=O)C2C=CC(C(O)C(C)(C)C)N(Nc3ccccc3)C2C1=O (stereo not given),0.621
3,Cc1ccc(S[C@]2(C(=O)NCCCN(C)C)CC(=O)N(Cc3ccccc3)[C@@H]2c2ccc(CO)cc2)cc1,-0.185
4,O=C1O[C@H](c2ccccc2)[C@H](c2ccccc2)N2[C@H]1[C@@H](C(=O)NC[C@H](O)c1ccccc1)[C@]1(C(=O)Nc3ccc(C#CC4=CCCCC4)cc31)[C@H]2c1ccc(O)cc1,-0.124
5,O=C(CS)NCCCCCNC(=O)[C@H]1C[C@H]2C(=O)N[C@@H](Cc3ccccc3)C(=O)N2[C@H]1c1cccc(OCCO)c1,0.0585
6,CCCC[C@H]1OB(O)C[C@H]2C1=C(COc1ccccc1)C[C@H]1C(=O)N(Cc3ccccc3)C(=O)[C@H]12,0.0617
7,O=c1cccc(-c2cccc3ccccc23)o1,0.126
8,CCCCCN1CC=CC23O[C@@H]4C=CCCOC(=O)C4[C@H]2C(=O)N(CCCO)[C@@H]3C1=O (stereo not given in full),-0.162
9,CS(=O)(=O)CCOC(=O)C1=CC(c2ccc(CO)cc2)=CC(c2cccs2)N(Cc2cccc(OC(F)(F)F)c2)C=C1C(=O)OCCS(C)(=O)=O (stereo not given),-0.22
10,C#C[C@H](O[Si](C#CCCCCCC)(C(C)C)C(C)C)c1ccccc1,0.0406
11,COc1ccc([Si](C)(C)[C@@H]2[C@@H](CCO)O[C@]3(C(=O)N(Cc4ccccc4)c4ccc(N(C=O)c5ccccc5)cc43)[C@H]2C)cc1,0.0031
12,C=C(COC)C(=O)CC[C@H](OC(=O)c1cccnc1)c1ccccc1OCCO,-0.0143
13,C=CCC(OC(C)=O)[C@@H]1[C@@H](N(Cc2cc3ccccc3o2)C(=O)c2ccc(C)cc2)c2cc(OCCCO)ccc2N1C(=O)c1ccc(-c2ccccc2)cc1 (stereo not given in full),2.75
14,NC(=O)[C@]1(Cc2ccccc2)N=C(c2ccc(OCCCO)cc2)O[C@@H]1c1ccccc1,0.16
15,[N-]=[N+]=NCc1ccccc1C[C@]1(C(=O)NCCN2CCOCC2)N=C(c2ccc(OCCCO)cc2)O[C@H]1c1ccccc1CN=[N+]=[N-],0.0871
16,CCOC(=O)C1=CC[C@@H](c2cccc(Cl)c2)N(S(=O)(=O)c2ccc(C)cc2)[C@H]1c1ccc(C#N)cc1,-0.38
17,O=c1cccc(-c2ccccc2)o1,0.045
18,CC(=O)NCCCC[C@@H]1NC(=O)[C@@H]2C[C@H](C(=O)NCc3ccc(F)cc3)[C@H](c3ccc(O)cc3)N2C1=O,0.105

row,SMILES,composite z-score
1,O=C1OCCC=C[C@H]2OC34C=CCN(c5ccc6ccccc6c5)C(=O)[C@H]3N(CCCCCCO)C(=O)[C@@H]4C12 (stereo not given in full),-0.0953
2,O=C1OCCC/C=C\[C@H]2OC34C=CCN(Cn5nnc6ccccc65)C(=O)[C@H]3N(CCCO)C(=O)[C@@H]4C12 (stereo not given in full),0.301
3,CC(C)OC(=O)C1=CCC(c2cccc(Cl)c2)O1 (stereo not given),-0.197
4,O=C1[C@H]2C=C(Br)[C@H](C[C@@H]2OCCOCCO)[C@@]12CO2,-0.201
5,O=c1cccc(-c2ccc3ccccc3c2)o1,0.0754
6,CCCCCCCCCCC(O)C1C=CC2C(=O)N(c3ccccc3)C(=O)C2N1Nc1ccc([N+](=O)[O-])cc1 (stereo not given),-0.126
7,CN1C(=O)C2C=CC(C(O)c3ccccc3)N(NC(=O)OC(C)(C)C)C2C1=O (stereo not given),0.0338
8,CN(C)CCCC[C@@H]1NC(=O)[C@@H]2C[C@H](C(=O)NCCCCCCN)[C@H](c3ccc(O)cc3)N2C1=O,-0.157
9,CCOC(=O)C[C@H]1[C@H](OC(=O)c2cc3ccccc3oc2=O)[C@@H](NC(=O)c2ccc3ccccc3c2)c2cc(OCCCO)ccc2N1C(=O)c1ccccc1,0.0871
10,COc1ccc([Si](C)(C)[C@@H]2[C@@H](CCO)O[C@]3(C(=O)N(Cc4ccc(N5C(=O)c6cccc7cccc5c67)cc4)c4ccccc43)[C@H]2C)cc1,0.0623
11,O=C(NCC(O)CO)[C@@]1(Cc2ccccc2)COC(c2ccc(OCCCO)cc2)=N1 (stereo not given in full),-0.135
12,CC(C)(C)OC(=O)CC[C@]1(C(=O)NCC(O)CO)N=C(c2ccc(OCCCO)cc2)O[C@H]1c1ccccc1CN=[N+]=[N-] (stereo not given in full),0.049
13,C=C(/C(=C/C[C@@H](OC(C)=O)c1ccc(CO)o1)c1cnc2ccccc2c1)C(C)C,0.701
14,O=C1O[C@H](c2ccccc2)[C@H](c2ccccc2)N2[C@H]1[C@@H](C(=O)NC[C@H](O)c1ccccc1)[C@]1(C(=O)Nc3ccc(C#CC4(O)CCCCCC4)cc31)[C@H]2c1ccccc1OCCO,0.165
15,O=C1C[C@@](C(=O)O)(c2ccc([N+](=O)[O-])cc2)[C@@H](c2ccc(CO)cc2I)N1C1CCCCC1,-0.289
16,COc1ccc(CCNC(=O)[C@@]2(C)c3ccccc3C(=O)N(Cc3ccccc3)[C@H]2c2ccc(CO)cc2)cc1,-0.138
17,CC1CC/C=C\[C@H]2OC34C=CCN(Cn5nnc6ccccc65)C(=O)[C@H]3N(CCCO)C(=O)[C@@H]4C2C(=O)O1 (stereo not given in full),0.244
